{"source": "PubChem BioAssay (Tox21)", "note": "Inconclusive results are not listed. Where a call stands in place of a potency, no number is given. Calls of active or inactive are those of the source. The call rests on the fitted dose curve; in most records, active means well fitted inhibition curve with a large enough effect in the signal ratio in the repeat runs; inconclusive means weak or mixed curves, or effect the other way; inactive means flat fitted curve, though single readings scatter; the % refers to the signal ratio. Potency means the concentration at half of the fitted maximal effect."}
{"assay": "qHTS assay for small molecule disruptors of the mitochondrial membrane potential (AID 720635)", "details": "HepG2 mitochondrial membrane potential, Mito-MPS dye ratio; series mostly up to 83.2 µM", "description": "U.S. Tox21 Program National Center for Advancing Translational Sciences [NCATS] NIH Chemical Genomics Center [NCGC] U.S. Environmental Protection Agency [EPA] National Institutes of Environmental Health Sciences [NIEHS] National Toxicology Program [NTP] U.S. Food and Drug Administration [FDA] Tox21 Assay Overview: Mitochondrial membrane potential (MMP), one of the parameters for mitochondrial function, is generated by mitochondrial electron transport chain that creates an electrochemical gradient by a series of redox reactions. This gradient drives the synthesis of ATP, a crucial molecule for various cellular processes. Measuring MMP in living cells is commonly used to assess the effect of chemicals on mitochondrial function. […] The dye accumulates in the mitochondria of healthy cells as aggregates, with red fluorescence. The mitochondrial potential collapses and the dye can no longer accumulate in the mitochondria and remains in the cytoplasm in monomers, with green fluorescence.\nTox21 Assay Protocol Summary: 2,000 HepG2 cells in 5 uL/well were dispensed into black, clear-bottom 1536-well plates using a Multidrop Combi (Thermo Scientific) dispenser. The assay plates were incubated overnight at 37C to allow cells to attach to the wells, followed by the transfer of 23 nL compound or DMSO vehicle by a pin tool (Kalypsys). The plates were incubated for 1 hr at 37C and 5% CO2, followed by the addition of 5 uL of 2X Mito-MPS dye (BD Biosciences) into each well using Flying Reagent Dispenser (Aurora Discovery) and then following 30 min incubation at 37C. Fluorescence intensity (490nm excitation and 535nm emission for monomers; and 540nm excitation and 590nm emissions for aggregates) was measured using an Envision plate reader."}
{"smiles": "CNC(=O)Nc1ccc(Cl)c(Cl)c1", "Potency": "15.4 µM (active)"}
{"smiles": "CC1CCC(CO)CC1", "note": "(stereo not given)", "Potency": "inactive"}
{"smiles": "Cc1c(N)c(=O)n(-c2ccccc2)n1C", "Potency": "inactive"}
{"smiles": "CC(C)(C)OC(=O)c1cccc(N)c1", "Potency": "35.3 µM (active)"}
{"smiles": "COc1cccc(OC)c1C(=O)N[C@@H]1C(=O)N2[C@@H]1SC(C)(C)[C@@H]2C(=O)O", "Potency": "inactive"}
{"smiles": "N[C@@H](CCC(=O)O)C(=O)O", "Potency": "inactive"}
{"smiles": "Nc1ccncc1N", "Potency": "inactive"}
{"smiles": "CCCC(C)C(=O)OCC", "note": "(stereo not given)", "Potency": "inactive"}
{"smiles": "CC(=O)NC(=O)c1ccccc1O", "Potency": "inactive"}
{"smiles": "Cc1ccnc(NS(=O)(=O)c2ccc(N)cc2)n1", "Potency": "inactive"}
{"smiles": "C[N+]1(C)CCCC(OC(=O)C(O)(c2ccccc2)c2ccccc2)C1", "note": "(stereo not given)", "Potency": "inactive"}
{"smiles": "C=CC(C)(CCC=C(C)C)OC(=O)CC", "note": "(stereo not given)", "Potency": "inactive"}
{"smiles": "CCOc1ccccc1OCC", "Potency": "inactive"}
{"smiles": "CC(=O)N1C[C@H](O)C[C@H]1C(=O)O", "Potency": "inactive"}
{"smiles": "C[N+]1(CC2COC(c3ccccc3)(c3ccccc3)O2)CCCCC1", "note": "(stereo not given)", "Potency": "inactive"}
{"smiles": "CCOC(=O)c1ccccc1", "Potency": "inactive"}
{"smiles": "C=COCC1CCC(COC=C)CC1", "note": "(stereo not given)", "Potency": "inactive"}
{"smiles": "CNCCO", "Potency": "inactive"}
{"smiles": "CC(C)(C)C(=O)Oc1ccc(S(=O)(=O)Nc2ccccc2C(=O)NCC(=O)O)cc1", "Potency": "inactive"}
{"smiles": "CCCCOC(=O)CCC(C)=O", "Potency": "inactive"}
{"smiles": "CO[C@@]1(NC(=O)CSC[C@@H](N)C(=O)O)C(=O)N2C(C(=O)O)=C(CSc3nnnn3C)CS[C@@H]21", "Potency": "inactive"}
{"smiles": "COc1ccnc(CS(=O)c2nc3cc(OC(F)F)ccc3[nH]2)c1OC", "note": "(stereo not given)", "Potency": "inactive"}
{"smiles": "CC(=O)Oc1cccc(C)c1", "Potency": "inactive"}
{"smiles": "CN1CCC(=C2c3ccccc3CCc3cccnc32)CC1", "Potency": "inactive"}
{"smiles": "C1CCC2(CCCCO2)OC1", "Potency": "inactive"}
{"smiles": "N[C@H](C(=O)O)[C@@H](O)c1ccc(O)c(O)c1", "Potency": "26.6 µM (active)"}
{"smiles": "COc1cc(C(=O)OC(COCCC(C)C)CN2CCOCC2)cc(OC)c1OC", "note": "(stereo not given)", "Potency": "inactive"}
{"smiles": "O=C(c1ccccc1)C1(O)CCCCC1", "Potency": "inactive"}
{"smiles": "CC(=O)c1cnccn1", "Potency": "inactive"}
{"smiles": "NCCCC[C@H](N[C@@H](CCc1ccccc1)C(=O)O)C(=O)N1CCC[C@H]1C(=O)O", "Potency": "inactive"}
{"smiles": "CC1=NS(=O)(=O)c2cc(Cl)ccc2N1", "Potency": "inactive"}
{"smiles": "C=CN1CCCCCC1=O", "Potency": "inactive"}
{"smiles": "CCCCCCCCCCCCCCCCCCO", "Potency": "inactive"}
{"smiles": "Clc1cc(Cl)cc(Cl)c1", "Potency": "inactive"}
{"smiles": "Nc1c2c(nc3c1CCC3)CCCC2", "Potency": "inactive"}
{"smiles": "NO", "Potency": "55.5 µM (active)"}
{"smiles": "NC(=O)N[C@@H](CCC(=O)O)C(=O)O", "Potency": "inactive"}
{"smiles": "CC(C(=O)O)c1cccc(Oc2ccccc2)c1", "note": "(stereo not given)", "Potency": "inactive"}
{"smiles": "CCN[C@H]1C[C@H](C)S(=O)(=O)c2sc(S(N)(=O)=O)cc21", "Potency": "inactive"}
{"smiles": "CC(=O)c1ccccc1[N+](=O)[O-]", "Potency": "inactive"}
